Drawing on PubChem BioAssay (Tox21), this text covers Potency for 40 molecules.

Each structure is given as a SMILES string. Results filed as inconclusive are left out. Entries that show only a call come without a potency. Calls of active or inactive are those of the source. Calls follow the shape of the dose curve; as a rule, active = well fitted activation curve with a large enough effect in the repeat runs; inconclusive = weak or mixed curves; inactive = flat fitted curve, though single readings scatter.
Potency is read from the fitted curve at half-maximal effect.

The experiment in a line: A CellTox Green Cytotoxicity Assay to monitor cytotoxicity in HEK293 cells - 8 hour (AID 1224884). Also: nearly all actives have a fitted effect of over 35% in size. The following applies: CellTox Green fluorescence; series mostly up to 76.8 µM. The text has this:
National Center for Advancing Translational Sciences [NCATS]
NIH Chemical Genomics Center [NCGC]
U.S. Environmental Protection Agency [EPA]
National Institutes of Environmental Health Sciences [NIEHS]
National Toxicology Program [NTP]
Cell-based models are critical for drug discovery. Determining the natural cytotoxic effects resulting from test compounds is an essential research activity. A CellTox Green Cytotoxicity Assay to monitor cytotoxicity in real time of continues cell culture during 40 hours of the compound treatment was used to screen Tox21 10K library compounds in Hek293 cells. CellTox Green Cytotoxicity Assay is a nonlytic, homogeneous, biofluorescent method to measure cytotoxicity in cell culture after experimental manipulation. The assay system uses a proprietary asymmetric cyanine dye that is excluded from viable cells but preferentially stains the dead cell's DNA. […] Viable cells produce no appreciable increases in fluorescence. Therefore, the fluorescence signal produced by the binding interaction with dead cell DNA is proportional to cytotoxicity.
The mixture of Hek293 cell suspension and reagents were dispensed at 600cells/6 ul/well in 1536-well tissue culture treated black solid bottom plates using a Multidrop dispenser. After the assay plates were incubated at a 37 C/5% CO2 incubator for 5 hours, 23 nL of compounds dissolved in DMSO, positive and negative controls was transferred to the assay plate by a pintool work station. The plates were incubated at 37 C for 40 hours. The fluorescence intensity were measured at 0h, 8h, 16h, 24h, 32h and 40h time points using ViewLux plate reader during compound treatment.
`CCC(Cl)CCl` (stereo not given): the Potency result was “inactive”.
In the case of `Cc1ccccc1C(=O)Nc1cccc(OC(C)C)c1`, the Potency entry is “inactive”.
Regarding `CCOS(C)(=O)=O`, the Potency result was “inactive”.
Take `CC/C(=N\OC/C=C/Cl)C1=C(O)CC(C2CCOCC2)CC1=O` (stereo not given): the Potency result was “inactive”.
Take `COCC(C)N(C(=O)CCl)c1c(C)csc1C` (stereo not given): the Potency entry was “inactive”.
For `BrCC(Br)C1CCC(Br)C(Br)C1` (stereo not given), the Potency result is “inactive”.
For the molecule `COC(=O)c1cncn1C(C)c1ccccc1` (stereo not given), the Potency result is “inactive”.
To `CC1(C)[C@H](C=C(Cl)Cl)[C@@H]1C(=O)O[C@@H](C#N)c1cccc(Oc2ccccc2)c1` belongs “inactive”.
Take `c1ccc(C2CC2)c(OCC2=NCCN2)c1`: the Potency entry is “inactive”.
As to `CCOP(=O)(OCC)SCCSCC`, the Potency result was “inactive”.
As for `Nc1ccc(N=Nc2ccc(-c3ccc(N=Nc4c(S(=O)(=O)O)cc5cc(S(=O)(=O)O)c(N=Nc6ccccc6)c(O)c5c4N)cc3)cc2)c(N)c1`, the Potency entry is “inactive”.
Take `N#Cc1cc(I)c(O)c(I)c1`: the Potency result is “inactive”.
As to `Cc1ccccc1CCl`, the Potency entry was “inactive”.
For `O=C(C(Cl)(Cl)Cl)C(Cl)(Cl)Cl`, the Potency entry was “inactive”.
On to `O=C(O)C1(c2ccc3c(c2)OC[C@H](Cc2ccc(-c4ccccc4)cc2)[C@H]3O)CCCC1`, for which the Potency is 19.5 µM (active).
To `CCCCCCCCCC(=O)O[C@H]1CC[C@H]2[C@@H]3CCC4=CC(=O)CC[C@@H]4[C@H]3CC[C@]12C` belongs “inactive”.
As for `N#CCC#N`, the Potency entry was “inactive”.
`CC(O)(CS(=O)(=O)c1ccc(F)cc1)C(=O)Nc1ccc(C#N)c(C(F)(F)F)c1` (stereo not given): the Potency result is “inactive”.
Consider `Oc1ccc(Cl)c(Cl)c1Cl`, for which the Potency result is “inactive”.
Regarding `C=CC(=O)NCNC(=O)C=C`, the Potency entry is “inactive”.
To `COc1c(C(C)(C)C)cc([N+](=O)[O-])c(C)c1[N+](=O)[O-]` belongs “inactive”; to `ClCc1ccccc1`, “inactive”.
The entry for `CCCCC(CC)COP(=O)(Oc1ccccc1)Oc1ccccc1` (stereo not given) is “inactive”; for `CO/N=C(/C(=O)OC)c1ccccc1COc1ccccc1C` it is “inactive”; for `CCn1cc[n+](C)c1` it is “inactive”.
Consider `CN1[C@@H]2CC[C@H]1CC(OC(=O)c1cc(Cl)cc(Cl)c1)C2` (stereo not given in full), for which the Potency result is “inactive”.
The entry for `Clc1ccc(C(OCCN2CCCCC2)c2ccccc2)cc1` (stereo not given) is “inactive”.
For `CCC(COC(=O)c1cc(OC)c(OC)c(OC)c1)(c1ccccc1)N(C)C` (stereo not given), the Potency entry is “inactive”.
`O=C(N[C@H](c1ccccc1)[C@@H]1CN2CCC1CC2)c1c(Cl)ccc(C(F)(F)F)c1Cl`: the Potency entry is “inactive”.
`O=C(OC1CCCCC1)c1ccccc1C(=O)OC1CCCCC1`: the Potency entry was “inactive”.
Regarding `CCCN(CCCl)c1c([N+](=O)[O-])cc(C(F)(F)F)cc1[N+](=O)[O-]`, the Potency entry is “inactive”.
As to `S=C=NCc1ccccc1`, the Potency entry was “inactive”.
The entry for `NC(=O)C(Cl)(Cl)Cl` is “inactive”.
Take `CCOC(=O)CBr`: the Potency result is “inactive”.
To `C(=NC1CCCCC1)=NC1CCCCC1` belongs “inactive”; to `CCCCCCCCOC(=O)c1ccc(C(=O)OCCCCCCCC)c(C(=O)OCCCCCCCC)c1`, “inactive”; to `CC1CC(CC2CCC(N)C(C)C2)CCC1N` (stereo not given), “inactive”.
`COc1cc(Cl)c(OC)cc1Cl`: the Potency result is “inactive”.
To `O=C(CBr)c1ccccc1` belongs “inactive”; to `O=C(CCl)c1ccc(Cl)cc1Cl`, “inactive”.
